p53null 32C tox: p53 null cell cytotoxicity, permissive temperature | actives 0.62% (n = 55,000) | AID 903 | Potency, µM (top dose mostly 46.1 µM), without a hit: at the top dose activity change, negative = cytotoxicity, actives largely listed as cytotoxic | H1299-neo p53 null cells, ATP luminescence, 24 h, 32C;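 further: 0% = DMSO only and -100% = full killing by 100 µM tamoxifen; nearly all actives have a fitted effect of over 55% in size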
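Cells lacking p53 (H1299-neo) are plated at 600 per well and allowed to settle overnight at 37C. Test compounds (up to 46 uM) are added and held 24 hours at 32C, then ATP is quantified by luminescence.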
PMP22 txn prim: modulators of PMP22 gene transcription in S16 Schwann cells. AID 1508649. Potency, µM (series often up to 57.5 µM), for the others: at the top dose activity change, negative = inhibition, usual class: inhibitors. S16 Pmp22-F2sN Schwann cells, FLuc/NLuc coincidence luminescence, 24 h. actives 2% (n = 43,000); active means clear falling dose curves in both reporters; inconclusive means both reporters move, but less clearly or upward; inactive means either reporter flat; the % is the NLuc reporter signal
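Reporter cells (S16 Pmp22-F2sN, 500–1,000 per well) exposed to compounds for 24 h, 37C, 5% CO2; lysis with FLuc read after 10 min, then Stop&Glo and NLuc read after 10 min.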
S16 F2sN tox: cytotoxicity in S16 Pmp22-F2sN Schwann cells; actives 0.48% (n = 43,000); Potency, µM (series often up to 57.5 µM), for the others: top-dose activity change, negative = cytotoxicity, actives largely listed as cytotoxic; S16 Pmp22-F2sN Schwann cells (luciferase reporters placed in the Pmp22 gene) viability, CellTiter-Glo, 24 h; AID 1508642; further: nearly all actives have a fitted effect of over 65% in size
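Luminescence from CellTiter-Glo, read by CCD camera after a 15 min room-temperature incubation, served as the viability signal. Reporter Schwann cells (S16 Pmp22-F2sN) had been treated with pin-transferred compounds for 24 h at 37C.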
SKOV3 invasion: blocks SKOV3ip1 adhesion and invasion in omental model; SKOV3ip1-GFP adhesion/invasion on 3D omental model, fluorescence; Potency, µM (top dose mostly 45.8 µM), without a hit: at the top dose activity change, negative = inhibition, usual class: inhibitors; actives 0.1% (n = 46,000); AID 1963576;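 further: plate controls were DMSO wells for no effect and tomatine positive control wells for full effect; nearly all actives have a fitted effect of over 65% in size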
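A 3D layer of primary human omental fibroblasts, mesothelial cells, fibronectin and collagen I, grown 48 hr, received SKOV3ip1-GFP cells in serum-free medium plus compounds at 0.36-46 umol/L. After 2 hr RT and 16 hr 37 C, fixed adherent GFP cells were counted; normalized to DMSO and tomatine.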
p53null 39C kill: kills p53 null cells at the nonpermissive temperature; actives 0.97% (n = 55,000); H1299 p53-null (neo) cells, 39C, ATPlite viability, 24 h; Potency, µM (titrated, usually from 46.1 µM), for inactives: at the highest dose activity, negative = cell killing, usual class: cytotoxic;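 further: 0% = DMSO only and -100% = full killing by 100 µM tamoxifen; nearly all actives have a fitted effect of over 50% in size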
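H1299 lung cancer cells, p53-null (H1299-neo) or expressing p53 A138V (H1299-p53A138V), were plated overnight at 37C, then exposed to compounds at up to 46 uM for 24 hr at 39C. Viability was read by ATP-based luminescence.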
mTORC1 inh: inhibitors of mTORC1 signaling in Tsc2-/- p53-/- MEF cells | AID 493208 | Tsc2-/- p53-/- MEF, phospho-rpS6 immunofluorescence/PI, 24 h | Potency, µM (titrated, usually from 38.3 µM), for the others: top-dose activity change, negative = inhibition, usual class: inhibitors | actives 0.78% (n = 44,000);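 further: plate controls were DMSO for no effect and rapamycin for full effect; nearly all actives have a fitted effect of over 50% in size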
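Tsc2-/-, p53-/- MEFs (empty-vector stable line) in DMEM + 10% FBS were treated with compounds 24 h at 37 degree Celsius, fixed, and immunostained for phospho-rpS6 (Alexa-488) with propidium iodide counterstain. Laser-scanning cytometry gave % positive cells, normalized against 7.5 nM rapamycin and DMSO.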
* marks the source's active call; other numbers are inactive results; i = inactive; ? = inconclusive; · = not tested or not shown. In the library only some 3.1% were active in any assay of this set; here they are far more common. Unless noted, the call rests on the fitted dose curve; in most records, active means well fitted curve in the direction sought with a large enough effect; inconclusive means small, poorly fitted or top-dose-only effect, or another doubt; inactive means no such curve, though single readings can be large; an effect the other way counts as inactive or inconclusive. Unless noted, on the % scale 0 is the no-effect control and ±100 the full control effect; potency means the concentration at half of the fitted maximal effect.

SMILES | p53null 32C tox | PMP22 txn prim | S16 F2sN tox | SKOV3 invasion | p53null 39C kill | mTORC1 inh
O=C(C=Cc1ccc(/C=C/C(=O)Nc2ccc(C3=NCCN3)cc2)cc1)Nc1ccc(C2=NCCN2)cc1 | · | · | · | -5.5% | · | ·
CN(C)CCN(Cc1ccco1)C(=O)c1oc2ccccc2c1NC(=O)c1cccc(F)c1 | 5.4% | ? | ? | ? | 12.6µM* | ?
COc1ccc(CCNS(=O)(=O)c2c(C)nc3sc(C)cn3c2=O)cc1OC | 6.2% | -9.3% | 16.8% | 3.8% | 2.0% | -10.7%
CCOC(=O)COc1ccc(/C=C(\C#N)c2nc3ccc(C)cc3[nH]2)cc1OC | ? | 8.91µM* | 8.91µM* | -7.4% | ? | -6.4%
COc1ccc(C(=O)Nc2cc(OC)nc(OC)n2)cc1 | 11.2µM* | · | · | · | 12.6µM* | ·
O=C(NCCc1ccccc1)C(=O)NCC(c1cccnc1)N1CCN(c2ccc(F)cc2)CC1 (stereo not given) | -4.1% | ? | ? | -2.5% | 11.2µM* | ?
COc1ccc(C(=O)Nc2nnc(C)s2)cc1 | 10µM* | 1.7% | 28.1% | -6.1% | ? | -4.7%
O=C1c2ccccc2C(=O)C1c1ccnc2ccccc12 | ? | · | · | · | 15.8µM* | ·
O=C(CSc1nncn2c1cc1occc12)Nc1ccc(F)c(Cl)c1 | 0.6% | -26.0% | -2.7% | 3.7% | -20.3% | -15.2%
O=C(CSc1nc(-c2ccc(F)cc2)[nH]c1-c1ccccc1)Nc1ccccc1 | 7.0% | 11.9% | -1.7% | -33.3% | ? | 8.5%
Cn1cc(S(=O)(=O)CC(=O)Nc2ccc3c(c2)OCCO3)c2ccccc21 | ? | · | · | · | 28.2µM* | ·
Cc1ccc(C)c(N2CCN(C(=O)c3cc(S(=O)(=O)N4CCC(C)CC4)cn3C)CC2)c1 | 22.4% | -16.8% | -4.1% | 6.9% | 39.5% | 4.1%
O=C(O)c1ccc(O)c2ncc(N3CCOCC3)cc12 | · | · | · | 4.3% | · | ·
C[C@@H]1[C@H](C)CC[C@]2(C(=O)O)CC[C@]3(C)C(=CC[C@@H]4[C@@]5(C)C[C@@H](O)[C@H](O)[C@@](C)(CO)[C@H]5CC[C@]43C)[C@@H]12 | · | · | · | -3.8% | · | ·
CC(C)C(=O)c1cc2c(cc1NC(=O)c1ccccc1F)OCCO2 | -9.8% | -3.1% | -4.2% | 10.8% | 31.8% | -0.8%
COC1=C2C[C@@H](C)C[C@H](OC)[C@@H](O)[C@@H](C)C=C(C)[C@H](OC(N)=O)[C@@H](OC)C=CC=C(C)C(=O)NC(=CC1=O)C2=O | · | · | · | -4.8% | · | ·
COC(=O)NCC(c1cccnc1)N1CCN(c2ccccc2)CC1 (stereo not given) | -1.7% | · | · | · | -1.3% | ·
CC1C(=O)N2CCCc3cc(S(=O)(=O)Nc4ccc(Br)cc4F)cc1c32 (stereo not given) | 0.7% | 3.7% | -1.9% | -0.7% | -1.5% | 13.1µM*
Cc1ccccc1OCCn1c(=N)n(C(C)C)c2ccccc21 | 6.8% | ? | ? | ? | ? | 18.5µM*
COc1ccccc1NC(=O)CSc1nnc2c3ccccc3n(C(C)C)c2n1 | 31.9% | ? | ? | -8.1% | 38.2% | 14.7µM*
CCCN(CCC)CCNC(=O)c1cc2c(-c3ccc(Cl)cc3)nn(C)c2s1 | ? | ? | ? | i | 12.6µM* | -12.9%
COc1ccc(C)cc1S(=O)(=O)Nc1cccc(-c2ccc(N3CCC(C)CC3)nn2)c1 | -11.1% | · | · | -6.2% | -9.7% | -0.4%
O=C(Nc1sc2c(c1C(=O)NCC1CCCO1)CCC2)c1cc(=O)c2cc(Cl)ccc2o1 (stereo not given) | 0.4% | 8.6% | 8.1% | -4.3% | 0.1% | -0.2%
Cc1ccc(O)c(-c2n[nH]c3c2C(c2ccccc2F)N(Cc2ccco2)C3=O)c1 (stereo not given) | 60.2% | ? | ? | 12.6µM* | 8.0% | -3.3%
